The panel holds about 79,000 compounds, 15% with a hit somewhere; the sample as a whole holds those more often. Unmarked numbers belong to inactive results. The source made the active and inactive calls. Rule as the data show it: active = growth inhibition above about 70%; inactive = the rest.
Columns and labels:
[1] = NCI Yeast Anticancer Drug Screen. Data for the rad50 strain (AID 155);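 also: 0% = growth of vehicle-only cultures of the same strain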; conditions: S. cerevisiae rad50 strain growth inhibition, active compounds read high; at 50.0 µM unless noted
Outline: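 Cells are treated with compound, grown, and their growth is then scored against vehicle-only cultures of the same repair-deficient yeast strain.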

[2] = NCI Yeast Anticancer Drug Screen. Data for the mec2-1 strain (AID 157); conditions: S. cerevisiae mec2-1 strain, active compounds read high; at 50.0 µM unless noted
Outline: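 Vehicle-treated cultures served as reference for growth inhibition of compound-exposed mec2-1 yeast.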

[3] = NCI Yeast Anticancer Drug Screen. Data for the sgs1 mgt1 strain (AID 161);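 also: 0% = growth of cultures given vehicle only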; conditions: S. cerevisiae sgs1 mgt1 strain, active compounds read high; at 50.0 µM unless noted
Outline: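 Genetically altered yeast, compound exposure, growth inhibition relative to vehicle.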

[4] = NCI Yeast Anticancer Drug Screen. Data for the cln2 rad14 strain (AID 165);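 also: 0% = growth equal to vehicle treated cultures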; conditions: S. cerevisiae cln2 rad14 strain, active compounds read high; at 50.0 µM unless noted
Outline: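 Each compound was tested on cln2 rad14 yeast. Inhibition of growth was calculated against vehicle-exposed controls.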

[5] = NCI Yeast Anticancer Drug Screen. Data for the bub3 strain (AID 167); conditions: S. cerevisiae bub3 mutant strain, active compounds read high; at 50.0 µM unless noted
Outline: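 Part of a panel of yeast mutants defective in DNA damage repair or cell cycle regulation. Each strain is grown with compound, and inhibition is calculated relative to solvent-treated cultures.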

[6] = NCI Yeast Anticancer Drug Screen. Data for the mlh1 rad18 strain (AID 175); conditions: S. cerevisiae mlh1 rad18 strain growth inhibition, active compounds read high; at 50.0 µM unless noted
Outline: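 Vehicle-treated cultures served as the reference for growth inhibition in a yeast strain carrying DNA damage repair alterations exposed to each compound.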

SMILES | growth inhibition [1] [%] | growth inhibition [2] | growth inhibition [3] | growth inhibition [4] [%] | growth inhibition [5] | growth inhibition [6]
Oc1cccc2c1CCCC2 | -1.25 | -12.2% | -37% | -16.4 | -1.85% | -3.9%
OC1COC(CCl)OC1C1OC(CCl)OCC1O (stereo unspecified) | 10.2 | 23.6% | 17.9% | 6.3 | 19.4% | 25.9%
CC(=O)NC(CCC(=O)O)C(=O)O (stereo unspecified) | -0.55 | -14.9% | -7.15% | -6.2 | -20.1% | -1.6%
NC(CC(=O)c1ccccc1NC=O)C(=O)O (stereo unspecified) | 8.85 | -1.4% | -9.95% | -48.6 | -0.95% | 3.25%
CCCCCCCCN1CCOCCOCCN(CCCCCCCC)c2nc(Cl)nc(n2)NCCOCCOCCNc2nc(Cl)nc1n2 | 7.8 | -16.1% | -21.8% | -9.7 | -5% | 7.7%
CC1CN(S(=O)(=O)c2ccccc2)CCN1S(=O)(=O)c1ccccc1 (stereo unspecified) | -9.65 | -4.3% | -8.35% | -8.45 | 1.5% | -0.55%
CCNC(=O)COc1ccc(Cl)c(C)c1 | -13.6 | -31.9% | -30.4% | -33.8 | -23.2% | -29.7%
Cc1cc([N+](=O)[O-])cc(Br)c1N | 23.1 | 11.1% | -1.6% | 3.25 | 0.25% | 25.4%
C=C[C@@]1(C)C=C2CC[C@@H]3[C@](C)(CCC[C@@]3(C)C(=O)O)[C@H]2CC1 | 67.5 | 37.8% | 31.3% | 52.1 | 35.1% | 55.2%
NC(=S)/N=C/C=C\c1ccccc1 | -10.6 | 2.3% | 5.25% | 0.35 | -13.8% | -7.7%
NCCCCCCCCCCN | -22.9 | -5.1% | -5.9% | -29.4 | -35.7% | -11.9%
O=C(Nc1nncs1)c1cnccn1 | -1.85 | -6.3% | 14.2% | -3.15 | 11.3% | -71.5%
CN(C)C(=S)S(=O)(=O)c1ccccc1 | 51.5 | 75.8% (active) | 81.2% (active) | 25.2 | 85.6% (active) | 91.2% (active)
CNNC(=O)C(O)C(C)(C)CO (stereo unspecified) | -4.45 | 8.5% | -4.3% | 20.1 | 6.5% | 9.8%
CCCCS(=O)/C=C\S(=O)CCCC (stereo unspecified) | -7 | 6.3% | 4.75% | -16.2 | 8.55% | 1.6%
O=C(NCc1ccccc1)c1n[nH][nH]c1=O | 3.05 | 5.8% | 12.2% | -8.15 | -3.3% | 20.6%
CC(=O)Nc1cc(Cl)ccc1F | 14.1 | -6.15% | 12.4% | -7.1 | -0.7% | 17.9%
Cc1ccc(NC(=O)CC/C(CC(=O)C(C)(C)C)=N/NC(=O)c2cc3ccccc3cc2O)cc1C | 27.9 | 21.1% | 0.35% | -0.35 | 28.4% | 14.8%
CSc1nc(SC)c2ncn(C3CC(Oc4ccc(C)cc4)C(COc4ccc(C)cc4)O3)c2n1 (stereo unspecified) | 15.8 | -5.75% | 17.1% | 10.3 | 8.45% | -18.2%
CC(=O)[C@@]1(O)CC[C@H]2[C@@H]3CC[C@@H]4C[C@H](O)CC[C@]4(C)[C@H]3[C@H](O)C[C@@]21C | -9.8 | -3.7% | 8% | -34.1 | 11.3% | -7.85%
O=c1ccc2ccc3[nH]onc3c2c1 | 10.2 | -12.6% | -5.85% | -48.8 | -26.4% | -2.2%

SMILES | growth inhibition [1] [%] | growth inhibition [2] | growth inhibition [3] | growth inhibition [4] [%] | growth inhibition [5] | growth inhibition [6]
OC[C@H]1N[C@H](CO)[C@@H](O)[C@H]1O | 1.7 | -10.2% | 4.35% | 16.8 | -15.6% | 10.2%
Clc1cccc(Nc2ncnc3nc[nH]c23)c1 | 7.15 | 0.25% | 5.1% | -12.2 | -12.9% | 0.5%
CCOc1ccc(F)cc1 | 10.7 | -13.5% | 16.5% | 22.6 | 6.3% | 25.9%
COc1cc(/C=C/C(=O)c2sc(Nc3ccccc3)nc2C)ccc1O | 27.8 | 2.8% | 13.2% | 0.85 | 19% | 28%
CCCCCCCCSC(=N)N | 23.9 | -14.1% | 1.95% | 18.1 | 36.1% | 10.7%
CC(=O)CC(=O)N1CCc2ccccc21 | 3.8 | -14.9% | 3.8% | 2.55 | -19.6% | 1.1%
CNC(=S)NCOCCOC(C)=O | 6.75 | 22.1% | 15.2% | -26.9 | 0.75% | 3.45%
NNC(=O)CCC(=O)O | 0.75 | -0.5% | 1.7% | -3.6 | 12.7% | -15.6%
Cc1ccc(C)c(NC(=O)Nc2ccccc2)c1 | 3.3 | 4.25% | -7.2% | -25.1 | 0.35% | 1%
c1c[nH]c(CN2CCOCC2)n1 | -32 | -28.9% | -43.4% | 2.5 | -38.9% | -5.15%
COc1ccc2c(c1)CCC1=C2CCC2(C)C1=CCS2(=O)=O (stereo unspecified) | 3.85 | -5.6% | -7.9% | 22.6 | 8.45% | -1.9%
COC(=O)C(=O)C1CCCC(C)(c2ccccc2)C1 (stereo unspecified) | -0.1 | 2.05% | -5.05% | 0.2 | 1.7% | -4.7%
CC(N1CCS(=O)(=O)CC1)P(=O)(O)O (stereo unspecified) | 0.3 | 8.3% | 8.8% | -8.5 | 17.8% | 2.3%
Cc1cc(C(C)(C)C)cc(CNC2CCCCC2)c1O | -4.35 | -27.4% | -25.4% | -18 | -35.2% | 10.2%
CC1=NN(C(=O)Cc2ccccc2)C(=O)/C1=C\C=C\c1ccccc1 | 11.3 | -28.2% | -20.6% | -9.2 | -15.2% | -7.85%
CCOc1ccccc1NC(=O)/C(=N\NC(C)(C)C)C1C(=O)Nc2ccccc2S1=O (stereo unspecified) | -4.3 | -27.9% | -9.85% | 9.2 | -6.9% | 10.1%
CC(=O)OC/C(=C/C#N)C1CCC2C3CC=C4CC(OC(C)=O)CCC4(C)C3CCC12C (stereo unspecified) | 15.6 | -1.25% | -3.75% | -12.8 | -2.15% | 8.65%
C=C(C)C1CCC2(C)C1CCC1(C)C2CCC2C3(C)C4OC(OC4=O)C(C)(C)C3CCC21C (stereo unspecified) | -0.8 | -20% | 11.8% | 0.1 | 17.6% | -53%
c1ccc(-n2ncnn2)cc1 | -6.5 | -11.3% | -8.55% | -41.1 | 24.4% | -1.75%
NC(Cc1ccc2nc3c4ccccc4c(=O)cc-3oc2c1)C(=O)O (stereo unspecified) | -23.4 | -40.9% | -14.6% | 19.3 | 10.1% | -13.7%
